This is an account of results in PubChem BioAssay (NCI).

What all share (experiment): NCI-60 one-dose screen, 48 h (100 = growth as untreated, 0 = no growth, -100 = all killed)
One assay relates to A549/ATCC NSCLC. The following applies: 10 µM unless noted.
Another assay relates to K-562 leukemia. The following applies: 10 µM unless noted.
The test system of another assay is SF-295 CNS. The conditions noted are these: 10 µM unless noted.
A further assay has as its system SF-539 CNS. The following applies: 10 µM unless noted.
The test system of the next assay is UACC-257 melanoma. The following applies: 10 µM unless noted.
In the next assay the test system is HCT-15 colon. The following applies: 10 µM.
For a further assay, the system named is HT29 colon. The conditions noted are these: 10 µM unless noted.
For the next assay, the system named is SNB-75 CNS. The conditions noted are these: 10 µM unless noted.
The next assay has as its system PC-3 prostate. The following applies: 10 µM unless noted.
The test system of the next assay is SK-MEL-5 melanoma. The conditions noted are these: 10 µM unless noted.
Another assay relates to SK-MEL-2 melanoma. The conditions noted are these: 10 µM unless noted.
For the next assay, the system named is ACHN renal. The following applies: 10 µM unless noted.
Another assay deals with A498 renal. The conditions noted are these: 10 µM unless noted.
In the next assay the test system is HL-60(TB) leukemia. The conditions noted are these: 10 µM unless noted.
The next assay deals with OVCAR-8 ovarian. The following applies: 10 µM unless noted.
In another assay the test system is OVCAR-4 ovarian. The conditions noted are these: 10 µM unless noted.
In a further assay the test system is IGROV1 ovarian. The following applies: 10 µM.
The subject of another assay is HS 578T breast. The conditions noted are these: 10 µM unless noted.
In the next assay the test system is T-47D breast. The conditions noted are these: 10 µM unless noted.
A further assay relates to HCC-2998 colon. The conditions noted are these: 10 µM unless noted.

The panel holds about 83,000 compounds, 20% with a hit somewhere; the sample as a whole holds those more often.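 Single-dose data. Exposure time 48 hours. Values below 10 considered active.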 Values without a mark were called inactive. Active and inactive are the calls of the source.

As to `CC(=O)N(C)C1=Nc2ccc(Cl)cc2C(c2ccccc2)=[N+]([O-])C1`, the growth in the assay on A549/ATCC NSCLC was 106%; in the assay on K-562 leukemia, 109%; with SF-295 CNS it was 107%; in the assay on SF-539 CNS, 104%; in the assay with UACC-257 melanoma it was 95.7%; in the assay on HCT-15 colon, 108%. Further, the growth in the assay on HT29 colon was 104%; in the assay with SNB-75 CNS, 95.9%; with PC-3 prostate, 91%; in the assay with SK-MEL-5 melanoma, 105%; in the assay with SK-MEL-2 melanoma, 95.8%; with ACHN renal, 98.7%. In addition, the growth in the assay with A498 renal is 106%; in the assay on HL-60(TB) leukemia it was 135%; in the assay on OVCAR-8 ovarian it was 102%; with OVCAR-4 ovarian, 114%; in the assay on IGROV1 ovarian it was 106%; with HS 578T breast it was 111%. For the same compound, in the assay with T-47D breast, the growth is 94.9%.

Regarding `COc1ccc(C(c2ccc(OC)cc2)C(Cl)(Cl)Cl)cc1`, the growth is 94.6% with A549/ATCC NSCLC; 65.7% in the assay with K-562 leukemia; 102% in the assay on SF-295 CNS; 79.5% in the assay with SF-539 CNS; 78.8% in the assay with UACC-257 melanoma; 91.8% with HCT-15 colon. In addition, the growth in the assay with HT29 colon was 78.3%; in the assay with PC-3 prostate, 68.7%; in the assay with SK-MEL-5 melanoma, 80.2%; in the assay with SK-MEL-2 melanoma, 77.4%; in the assay with ACHN renal, 92.1%; in the assay with A498 renal, 57.3%. The growth in the assay with HL-60(TB) leukemia was 72.5%; with OVCAR-8 ovarian, 86.7%; in the assay with IGROV1 ovarian, 76.4%; in the assay on T-47D breast it was 68.4%; in the assay with HCC-2998 colon, 94.4%.

Regarding `C[C@]12CCc3sc(-c4ccc(Cl)cc4)nc3C1=CC[C@@H]1[C@@H]2CC[C@]2(C)C(=O)CC[C@@H]12`, the growth was 80.2% in the assay on A549/ATCC NSCLC; 7.44% (active) with K-562 leukemia; 5.96% (active) in the assay with SF-295 CNS; 29.6% with SF-539 CNS; 99% in the assay with UACC-257 melanoma; 34.6% in the assay with HCT-15 colon. The growth is 58.3% with SNB-75 CNS; 50% with PC-3 prostate; 62.4% in the assay on SK-MEL-5 melanoma; 70.6% in the assay with ACHN renal; 73.3% in the assay on A498 renal; 39% in the assay with HL-60(TB) leukemia. The growth in the assay on OVCAR-8 ovarian is 80.4%; in the assay with OVCAR-4 ovarian, 74%; in the assay with IGROV1 ovarian, 92.5%; in the assay on HS 578T breast, 44.6%; in the assay on T-47D breast it was 66.2%; with HCC-2998 colon, 90.4%.

Consider `O=C1NC(=O)C(=Cc2cn(Cc3ccccc3)c3ccccc23)C(=O)N1`, for which the growth in the assay with K-562 leukemia is 63.5%; in the assay with SF-295 CNS it was 37.2%; in the assay on SF-539 CNS it was 89.1%; in the assay on UACC-257 melanoma, 34.2%; with HCT-15 colon, 93.8%; in the assay with HT29 colon it was 105%. Moreover, the growth is 77.6% with SNB-75 CNS; 84.2% with PC-3 prostate; 101% in the assay on SK-MEL-5 melanoma; 105% with SK-MEL-2 melanoma; 92.7% in the assay on ACHN renal; -72.6% (active) with A498 renal. Further, the growth is 96.3% with HL-60(TB) leukemia; 81.1% with OVCAR-8 ovarian; 68.3% in the assay on OVCAR-4 ovarian; -26.7% (active) in the assay on IGROV1 ovarian; 78% in the assay on HS 578T breast; 55.9% in the assay on T-47D breast. The growth in the assay on HCC-2998 colon was 70.2%.

Turning to `CC(=O)[O][Hg][c]1ccccc1`, the growth in the assay on K-562 leukemia is -21% (active); with SF-295 CNS, 13.6%; with SF-539 CNS, -53.6% (active); in the assay with HCT-15 colon, -65.5% (active); with HT29 colon it was -47.9% (active); with SNB-75 CNS, -65.9% (active). Also, the growth in the assay with PC-3 prostate is -57.8% (active); in the assay with SK-MEL-5 melanoma it was -87.6% (active); with SK-MEL-2 melanoma, -52.9% (active); in the assay on A498 renal, -46.6% (active); with HL-60(TB) leukemia, -27.5% (active); in the assay with OVCAR-4 ovarian it was -25.2% (active). In addition, the growth in the assay with IGROV1 ovarian is -55.1% (active); in the assay with HS 578T breast, 16.4%; in the assay with T-47D breast, -42.1% (active); with HCC-2998 colon, -96.5% (active).

In the case of `COc1ccc(C2SCC(=O)Nc3c2c(C)nn3-c2nc3ccc(C)cc3s2)cc1O` (stereo not given), the growth with A549/ATCC NSCLC is 29.3%; in the assay with K-562 leukemia, 9.45% (active); in the assay with SF-295 CNS it was 32.4%; in the assay with SF-539 CNS, 31%; in the assay with UACC-257 melanoma, 70.1%; in the assay on HCT-15 colon, 23.9%. The growth with HT29 colon was 10.5%; in the assay on SNB-75 CNS, 32.6%; in the assay with PC-3 prostate it was 19.9%; with SK-MEL-5 melanoma it was 16.6%; with SK-MEL-2 melanoma, -1.24% (active); in the assay on ACHN renal it was 44.2%. For the same compound, the growth was 40.9% in the assay with A498 renal; 50.7% with OVCAR-8 ovarian; 72.7% in the assay on OVCAR-4 ovarian; 52.7% in the assay with IGROV1 ovarian; 42.2% in the assay on HS 578T breast; 54.2% in the assay with HCC-2998 colon.

Regarding `O=[N+]([O-])c1ccc(/C=C/C=C/c2ccc(S(=O)(=O)F)cc2)c(Cl)c1`, the growth in the assay on A549/ATCC NSCLC is 98.6%; in the assay with K-562 leukemia, 96.1%; in the assay with SF-295 CNS, 93.1%; in the assay with SF-539 CNS, 104%; in the assay on UACC-257 melanoma, 96.5%; with HCT-15 colon, 98%. Moreover, the growth is 96% with HT29 colon; 71.7% in the assay on SNB-75 CNS; 91.8% with PC-3 prostate; 97.9% in the assay with SK-MEL-5 melanoma; 84% with SK-MEL-2 melanoma; 102% with ACHN renal. Besides, the growth is 100% in the assay on A498 renal; 91.9% in the assay with HL-60(TB) leukemia; 99% with OVCAR-8 ovarian; 87.5% in the assay with OVCAR-4 ovarian; 104% in the assay on IGROV1 ovarian; 111% in the assay with HS 578T breast. Besides, the results for the growth with T-47D breast and in the assay on HCC-2998 colon were 86.2% and 106%, respectively.

For `CCCCCCCCCCCCOc1ccc(C(=O)Oc2ccc(CSP3(=O)OCC4OC(n5cnc6c(N)ncnc65)C(F)C4OP(=O)(O)OCC4OC(n5ccc(=O)[nH]c5=O)C(F)C4O3)cc2)cc1` (stereo not given), the growth was 98.3% in the assay on A549/ATCC NSCLC; 52.1% with K-562 leukemia; 110% in the assay with SF-295 CNS; 24% with SF-539 CNS; 31.4% in the assay on UACC-257 melanoma; 101% in the assay on HCT-15 colon. Further, the growth in the assay with HT29 colon was 78.8%; in the assay on SNB-75 CNS it was 107%; with PC-3 prostate, 100%; with SK-MEL-5 melanoma, 109%; in the assay on SK-MEL-2 melanoma, 86.6%; in the assay with A498 renal, 71.3%. The growth was 109% in the assay with OVCAR-8 ovarian; 54.2% with OVCAR-4 ovarian; 97% in the assay with IGROV1 ovarian; 117% in the assay on HS 578T breast; 88.5% in the assay with T-47D breast; 105% in the assay with HCC-2998 colon.
